In PubChem BioAssay (NCATS):
Inconclusive results are not listed. Active and inactive are the calls of the source. Unless noted, the call rests on the fitted dose curve.

Experiments:
[1] = target: Bile acid receptor (Homo sapiens) (UniProt Q96RI1); assay: qHTS assay for small molecule antagonists of farnesoid X receptor signaling (AID 588526); further: potency means the concentration at half of the fitted maximal effect
Outline: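 Antagonist mode: titrated compounds tested against chenodeoxycholic acid stimulation (normalized to 50 uM CDCA and DMSO) in GeneBLAzer HEK293T cells for 16 h. Beta-lactamase read by CCF4 fluorescence; IC50 from Hill fits.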

[2] = target: Bile acid receptor (Homo sapiens) (UniProt Q96RI1); assay: qHTS assay for small molecule agonists of farnesoid X receptor signaling (AID 588527); details: HEK293T FXR-UAS-bla, beta-lactamase ratio, 16 h; activation: stronger effect = higher value;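 further: series mostly up to about 77 µM; 0% = vehicle basal and 100% = reference agonist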
Outline: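 FXR-UAS-bla HEK293T cells (10% dialyzed FBS) preincubated 5-7 h at 37 C, then compounds at up to 92 uM for 16 h at 37 C. CCF4 beta-lactamase read-out after 2 h RT. Normalized to chenodeoxycholic acid (100 uM) and DMSO; Hill fit gave EC50 and efficacy.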

[3] = target: Peroxisome proliferator-activated receptor gamma (Homo sapiens) (UniProt P37231); assay: qHTS assay for small molecule agonists of peroxisome proliferator-activated receptor gamma signaling (AID 588536; active means well fitted curve in the direction sought with a large enough effect in the signal ratio, with a control signal flat, not every such curve was filed as active; the % refers to the signal ratio;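 further: 0% = DMSO basal wells and 100% = rosiglitazone at 2 µM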)
Outline: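 Cells were plated and held 6–6.5 h at 37 C, then compounds were added as a titration series. After a further 16 h, CCF4 dye was loaded for 2 h at room temperature and emission at 460/530 nm recorded.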

[4] = target: Vitamin D3 receptor (Homo sapiens) (UniProt P11473); assay: qHTS assay for small molecule antagonists of vitamin D receptor signaling (AID 588541);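 further: receptor activated by calcitriol during compound treatment; series mostly up to about 77 µM; on the % scale 0 is the no-effect control and ±100 the full control effect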
Outline: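 VDR-UAS-bla HEK293T cells in 2% charcoal-stripped FBS were stimulated with 1-alpha,25-dihydroxyvitamin D3 (3 nM final) plus compound for 16 h at 37 C. The beta-lactamase CCF4 readout was normalized to 50 nM agonist and DMSO, and Hill fits gave IC50.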

[5] = target: Vitamin D3 receptor (Homo sapiens) (UniProt P11473); assay: qHTS assay for small molecule agonists of vitamin D receptor signaling (AID 588543);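 further: 0% = DMSO basal and 100% = reference agonist control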
Outline: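 β-lactamase reporter, VDR-UAS-bla HEK293T, agonist mode. Cells plated 5 h at 37 °C, compound titration 16 h at 37 °C, CCF4 dye 2 h RT, ratio 460/530 nm. Hill fit → EC50, efficacy vs 50 nM 1α,25-(OH)2D3.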

[6] = qHTS assay for small molecule agonists of retinoid X receptor alpha signaling (AID 588544); details: HEK293T RXRa-UAS-bla, beta-lactamase reporter, 18 h; 530 nm emission;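 on activation: 0% = DMSO basal wells and 100% = reference agonist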
[7] = target: Retinoic acid receptor RXR-alpha (Homo sapiens) (UniProt P19793); assay: as above
[8] = target: Thyroid hormone receptor beta (Homo sapiens) (UniProt P10828); assay: qHTS assay for small molecule agonists of thyroid hormone receptor beta signaling (AID 588545);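 further: 0% = DMSO only and 100% = 10 nM T3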
Outline: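 TR-UAS-bla GripTite HEK 293 cells (2500/well, medium with 2% charcoal/dextran FBS) were treated in agonist mode for 18 h at 37 C, titrated. Beta-lactamase was read by CCF4 ratio after 2 h; normalized to 10 nM T3 (100%) and DMSO, Hill-fitted for EC50 and efficacy.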

[9] = qHTS assay for small molecule antagonists of retinoid X receptor alpha signaling (AID 588546; active means well fitted inhibition curve with a large enough effect in the signal ratio, with a control signal flat, not every such curve was filed as active; the % refers to the signal ratio;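 further: cells stimulated with 9-cis-retinoic acid as agonist; on the % scale 0 is the no-effect control and ±100 the full control effect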); details: HEK293T RXRa-UAS-bla, beta-lactamase ratio, antagonist mode; measured here: W530 green channel, cytotoxicity proxy
Outline: (§1)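 Beta-lactamase reporter inhibition, read as CCF4 fluorescence ratio (ex 405, em 460/530 nm) after 2 h at RT. HEK293T UAS-bla cells, 2500/well, were stimulated with 9-cis-RA at 500 or 100 nM final alongside test compound for 18 h at 37 C.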

[10] = target: Retinoic acid receptor RXR-alpha (Homo sapiens) (UniProt P19793); assay: as above; details: HEK293T RXRa-UAS-bla, beta-lactamase ratio, antagonist mode
Outline: as §1

[11] = target: Thyroid hormone receptor beta (Homo sapiens) (UniProt P10828); assay: qHTS assay for small molecule antagonists of thyroid hormone receptor beta signaling (AID 588547; active means well fitted inhibition curve with a large enough effect in the signal ratio, with a control signal flat, not every such curve was filed as active; the % refers to the signal ratio;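 further: cells stimulated with 0.4 nM T3 agonist during compound exposure; series mostly up to about 77 µM; on the % scale 0 is the no-effect control and ±100 the full control effect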); details: TR-UAS-bla HEK293, beta-lactamase ratio, antagonist mode, 18 h
Outline: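 TR-UAS-bla GripTite HEK293 cells in 2% charcoal/dextran FBS medium; compounds 0.59 nM to 92 uM with T3 at 0.4nM final, 18 h at 37 C. Beta-lactamase read by CCF4 fluorescence (460/530 nm); Hill fits gave IC50 and efficacy.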

[12] = qHTS assay for small molecule activators of the p53 signaling pathway (AID 651743; active means well fitted activation curve with a large enough effect in the signal ratio, not every such curve was filed as active; the % refers to the signal ratio; further: series mostly up to about 92 µM; % of control where 0% means no effect); details: HCT-116 p53RE-bla, beta-lactamase FRET ratio, 16 h; activation: stronger effect = higher value
Outline: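 Following 16 hours of compound exposure at 37 C, HCT-116 cells bearing the p53RE-bla reporter were loaded with LiveBLAzer B/G FRET substrate for 2 hours at room temperature and fluorescence intensity was recorded.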

[13] = target: Peroxisome proliferator-activated receptor alpha (Homo sapiens) (UniProt Q07869); assay: qHTS assay for small molecule agonists of the peroxisome proliferator-activated receptor alpha (PPARalpha) signaling pathway (AID 651778; active means well fitted curve in the direction sought with a large enough effect; an effect the other way counts as inactive or inconclusive; further: % of control where 0% means no effect); details: PathHunter PPARalpha complementation, chemiluminescence, 6 h; max response: stronger effect = higher value
Outline: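 Enzyme-fragment complementation assay in which ligand-bound PPARalpha translocates and forms an active enzyme that generates chemiluminescence. Cells were plated overnight, exposed to compound for 6 hr at 37 C, and then given detection reagent for 60 min at room temperature.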

[14] = qHTS assay for small molecule agonists of the antioxidant response element (ARE) signaling pathway measured by Nrf2-dependant transcriptional activity (AID 720636; active means well fitted curve in the direction sought with a large enough effect in the repeat runs; an effect the other way counts as inactive or inconclusive;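 further: HepG2 cells with an ARE-driven luciferase reporter; % of control where 0% means no effect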)
Outline: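 Reporter gene assay, HepG2 ARE-luc: 16 hr compound, 37 C, 5% CO2; read-out luciferase luminescence.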

[15] = qHTS assay for cell viability of HEK293 cells (AID 743288; active means well fitted curve in the direction sought with a large enough effect; an effect the other way counts as inactive or inconclusive; further: on the % scale 0 is the no-effect control and ±100 the full control effect; nearly all actives have a fitted effect of over 50% in size); details: ATP luminescence (CellTiter-Glo), 18 h; max response: stronger effect = lower value
Outline: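 ATP luminescence (CellTiter-Glo) reports metabolically competent cell number after parental HEK293 cells, 2,000/well, were treated with DMSO-dissolved compounds for 18 h at 37 C; reagent incubation 30 min, room temperature.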

[16] = qHTS assay for cell viability of the p53RE-bla HCT-116 cell line (AID 743292; active means well fitted curve in the direction sought with a large enough effect; an effect the other way counts as inactive or inconclusive; further: on the % scale 0 is the no-effect control and ±100 the full control effect; nearly all actives have a fitted effect of over 55% in size)
Outline: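 Readout: CellTiter-Glo luminescence after 30 min RT. Treatment: compounds in DMSO, 16 h, 37 C. Cells: CellSensor p53RE-bla HCT-116, 4,000/well, preincubated 5 h.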

[17] = target: Nuclear receptor subfamily 1 group I member 2 (Rattus norvegicus) (UniProt Q9R1A7); assay: qHTS assay for small molecule activators of the rat pregnane X receptor (rPXR) signaling pathway (AID 651751; call rule not given here; further: 0% is about no effect); details: rPXR reporter cells, luciferase (One-Glo), 24 h
[18] = qHTS assay for small molecule activators of the human pregnane X receptor (PXR) signaling pathway (AID 720659; call rule not given here; further: 0% is about no effect)
[19] = target: Glucocorticoid receptor (Homo sapiens) (UniProt P04150); assay: qHTS assay for small molecule agonists of glucocorticoid receptor signaling (AID 588532; active means well fitted curve in the direction sought with a large enough effect in the signal ratio, with a control signal flat; the % refers to the signal ratio;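 further: 100% = dexamethasone at 0.1 µM and 0% = DMSO only wells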); details: HeLa MMTV-bla, beta-lactamase ratio, agonist, 18 h; activation: stronger effect = higher value, percent of dexamethasone control, DMSO zero
Outline: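 MMTV-bla HeLa beta-lactamase reporter cells in 1% charcoal/dextran FBS medium, compounds up to 92 uM for 18 h at 37 C, CCF4 readout; normalized to 0.1 uM dexamethasone (100%), EC50 and efficacy from Hill fits.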

[20] = target: Glucocorticoid receptor (Homo sapiens) (UniProt P04150); assay: qHTS assay for small molecule antagonists of glucocorticoid receptor signaling (AID 588533; active means well fitted inhibition curve with a large enough effect in the signal ratio, with a control signal flat, not every such curve was filed as active; the % refers to the signal ratio; further: on the % scale 0 is the no-effect control and ±100 the full control effect)
Outline: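 Antagonist-mode qHTS: compound titrations added to GRE-bla HeLa cells, then dexamethasone 2 nM final; 18 h, 37 C. CCF4 FRET fluorescence normalized to dexamethasone and DMSO; IC50 from Hill fit.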

[21] = target: Peroxisome proliferator-activated receptor delta (Homo sapiens) (UniProt Q03181); assay: qHTS assay for small molecule agonists of peroxisome proliferator-activated receptor delta signaling (AID 588534);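 further: 0% = DMSO basal wells and 100% = positive control agonist at 10 µM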
Outline: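 Agonist-mode beta-lactamase reporter readout (CCF4 dye, 2 h at RT) after 18 h at 37 °C exposure to a titration; Hill-equation fitting gave EC50 and maximal response.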

[22] = qHTS assay for small molecule antagonists of peroxisome proliferator-activated receptor delta signaling (AID 588535); details: HEK293T PPARd-UAS-bla, beta-lactamase FRET ratio, 18 h; 460 nm channel;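 further: cells co-treated with a PPAR-delta agonist as stimulator during compound exposure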
Outline: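 Fluorescence from CCF4-loaded GeneBLAzer PPAR-delta-UAS-bla HEK293T cells (2 hrs RT loading) quantified reporter inhibition after an 18 hr, 37 C compound exposure across a titration.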

[23] = target: Peroxisome proliferator-activated receptor gamma (Homo sapiens) (UniProt P37231); assay: qHTS assay for small molecule antagonists of peroxisome proliferator-activated receptor gamma signaling (AID 588537; active means well fitted inhibition curve with a large enough effect in the signal ratio, with a control signal flat, not every such curve was filed as active; the % refers to the signal ratio; further: potency means the concentration at half of the fitted maximal effect)
Outline: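 Fluorescence at 460 and 530 nm (405 nm excitation) reported beta-lactamase cleavage of CCF4 after 2 h room-temperature loading. HEK293 reporter cells in 1% charcoal/dextran-treated FBS had received compound and rosiglitazone for 16 h.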

[24] = qHTS assay for small molecule agonists of the antioxidant response element (ARE) signaling pathway (AID 651741; active means well fitted activation curve with a large enough effect in the signal ratio; the % refers to the signal ratio; further: potency means the concentration at half of the fitted maximal effect)
Outline: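 Stably integrated ARE-beta-lactamase reporter HepG2 cells; 16 h compound incubation, 37 C; LiveBLAzer FRET substrate 2 h at room temperature; fluorescence intensity.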

[25] = qHTS assay for small molecule activators of the nuclear factor-kappa B (NF-kB) signaling pathway (AID 651749; active means well fitted activation curve with a large enough effect in the signal ratio; the % refers to the signal ratio; further: series mostly up to about 77 µM; % of control where 0% means no effect); details: NF-kB-bla ME-180 cells, beta-lactamase FRET ratio, 16 h; activation: stronger effect = higher value
Outline: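 In this qHTS format, compounds acting as activators increase NF-kB-driven beta-lactamase in ME-180 cells, measured as disrupted FRET after 16 hr exposure at 37C and 5% CO2.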

[26] = qHTS assay for environmental chemicals that activate the Aryl hydrocarbon Receptor (AhR) signaling pathway (AID 651777; active means well fitted curve in the direction sought with a large enough effect; an effect the other way counts as inactive or inconclusive; further: % of control where 0% means no effect; nearly all actives have a fitted effect of over 15% in size); details: 1A2-DRE human hepatoma cells, luciferase, 24 h; activation: stronger effect = higher value
Outline: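 Stable CYP1A2 promoter/DRE-luciferase human hepatoma line treated 24 hr; One-Glo luminescence, 30 min RT.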

[27] = qHTS assay for small molecule agonists of the antioxidant response element (ARE) signaling pathway measured by Nrf2-dependant transcriptional activity - cell viability counter screen (AID 720653; active means well fitted curve in the direction sought with a large enough effect in the repeat runs; an effect the other way counts as inactive or inconclusive; further: on the % scale 0 is the no-effect control and ±100 the full control effect); details: ARE-bla HepG2 viability, CellTiter-Glo ATP luminescence, 16 h; max response: stronger effect = lower value
Outline: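 ARE-bla HepG2 cells treated with compounds for 16 h at 37C; this counter screen measures viability as intracellular ATP by CellTiter-Glo luminescence after 30 min at room temperature.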

Vitamin D3 receptor (Homo sapiens), sequence (P11473 whole entry, looked up): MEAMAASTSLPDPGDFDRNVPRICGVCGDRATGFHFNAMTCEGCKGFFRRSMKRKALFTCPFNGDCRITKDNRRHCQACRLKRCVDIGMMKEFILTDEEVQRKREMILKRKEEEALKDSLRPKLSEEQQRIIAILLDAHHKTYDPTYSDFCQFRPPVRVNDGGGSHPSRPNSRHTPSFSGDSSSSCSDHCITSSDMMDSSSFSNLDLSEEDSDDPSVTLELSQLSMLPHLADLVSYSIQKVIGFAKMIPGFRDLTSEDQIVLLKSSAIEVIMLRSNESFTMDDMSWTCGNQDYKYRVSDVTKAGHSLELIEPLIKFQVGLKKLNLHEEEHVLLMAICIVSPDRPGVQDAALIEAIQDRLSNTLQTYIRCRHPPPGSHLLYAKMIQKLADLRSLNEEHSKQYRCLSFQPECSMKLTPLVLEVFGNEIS
Glucocorticoid receptor (Homo sapiens), sequence (P04150 whole entry, looked up): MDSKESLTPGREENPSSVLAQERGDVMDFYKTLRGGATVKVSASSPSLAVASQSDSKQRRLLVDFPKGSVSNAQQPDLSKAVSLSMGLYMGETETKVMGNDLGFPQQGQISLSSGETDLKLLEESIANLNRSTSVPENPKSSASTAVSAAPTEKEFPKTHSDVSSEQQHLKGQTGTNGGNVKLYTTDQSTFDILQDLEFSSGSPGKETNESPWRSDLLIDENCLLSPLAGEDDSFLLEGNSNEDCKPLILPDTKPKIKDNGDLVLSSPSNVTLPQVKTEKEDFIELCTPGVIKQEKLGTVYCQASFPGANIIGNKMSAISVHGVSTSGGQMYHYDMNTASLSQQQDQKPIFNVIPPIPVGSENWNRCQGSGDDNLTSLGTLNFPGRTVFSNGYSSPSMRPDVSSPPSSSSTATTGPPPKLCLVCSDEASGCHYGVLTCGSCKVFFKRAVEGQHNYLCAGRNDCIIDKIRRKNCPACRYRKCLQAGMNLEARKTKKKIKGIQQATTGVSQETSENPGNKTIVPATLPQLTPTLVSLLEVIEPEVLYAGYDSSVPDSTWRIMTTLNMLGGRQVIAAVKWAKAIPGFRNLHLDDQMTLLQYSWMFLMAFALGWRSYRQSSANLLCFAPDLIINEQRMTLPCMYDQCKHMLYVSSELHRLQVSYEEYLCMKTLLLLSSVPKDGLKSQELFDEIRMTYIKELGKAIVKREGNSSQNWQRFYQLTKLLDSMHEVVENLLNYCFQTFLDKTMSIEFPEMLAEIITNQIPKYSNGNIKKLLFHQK
Retinoic acid receptor RXR-alpha (Homo sapiens), sequence (P19793 whole entry, looked up): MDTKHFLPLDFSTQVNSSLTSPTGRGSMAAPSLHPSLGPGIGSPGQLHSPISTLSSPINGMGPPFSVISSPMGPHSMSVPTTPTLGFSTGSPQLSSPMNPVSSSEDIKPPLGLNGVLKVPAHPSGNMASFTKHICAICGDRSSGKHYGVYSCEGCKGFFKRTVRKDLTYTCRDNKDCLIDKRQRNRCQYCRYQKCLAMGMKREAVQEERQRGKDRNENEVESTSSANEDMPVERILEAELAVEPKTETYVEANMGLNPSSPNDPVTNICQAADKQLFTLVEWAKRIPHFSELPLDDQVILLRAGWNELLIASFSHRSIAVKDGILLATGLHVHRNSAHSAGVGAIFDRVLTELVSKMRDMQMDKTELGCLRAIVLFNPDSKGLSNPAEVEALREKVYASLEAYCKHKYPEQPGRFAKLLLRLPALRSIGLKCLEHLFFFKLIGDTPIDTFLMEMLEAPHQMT
Thyroid hormone receptor beta (Homo sapiens), sequence (P10828 whole entry, looked up): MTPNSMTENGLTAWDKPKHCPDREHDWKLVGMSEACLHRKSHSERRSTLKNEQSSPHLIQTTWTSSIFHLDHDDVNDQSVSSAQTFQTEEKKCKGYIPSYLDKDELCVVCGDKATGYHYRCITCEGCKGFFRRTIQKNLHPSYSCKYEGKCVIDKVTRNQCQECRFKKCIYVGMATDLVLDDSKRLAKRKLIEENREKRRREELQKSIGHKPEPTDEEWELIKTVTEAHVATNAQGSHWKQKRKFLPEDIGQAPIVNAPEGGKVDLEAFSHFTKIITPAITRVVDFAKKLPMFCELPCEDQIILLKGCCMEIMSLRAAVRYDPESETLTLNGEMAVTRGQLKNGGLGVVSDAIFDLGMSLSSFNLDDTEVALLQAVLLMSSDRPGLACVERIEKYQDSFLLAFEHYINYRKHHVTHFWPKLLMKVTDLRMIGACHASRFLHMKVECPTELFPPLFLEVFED
Peroxisome proliferator-activated receptor gamma (Homo sapiens), sequence (P37231 whole entry, looked up): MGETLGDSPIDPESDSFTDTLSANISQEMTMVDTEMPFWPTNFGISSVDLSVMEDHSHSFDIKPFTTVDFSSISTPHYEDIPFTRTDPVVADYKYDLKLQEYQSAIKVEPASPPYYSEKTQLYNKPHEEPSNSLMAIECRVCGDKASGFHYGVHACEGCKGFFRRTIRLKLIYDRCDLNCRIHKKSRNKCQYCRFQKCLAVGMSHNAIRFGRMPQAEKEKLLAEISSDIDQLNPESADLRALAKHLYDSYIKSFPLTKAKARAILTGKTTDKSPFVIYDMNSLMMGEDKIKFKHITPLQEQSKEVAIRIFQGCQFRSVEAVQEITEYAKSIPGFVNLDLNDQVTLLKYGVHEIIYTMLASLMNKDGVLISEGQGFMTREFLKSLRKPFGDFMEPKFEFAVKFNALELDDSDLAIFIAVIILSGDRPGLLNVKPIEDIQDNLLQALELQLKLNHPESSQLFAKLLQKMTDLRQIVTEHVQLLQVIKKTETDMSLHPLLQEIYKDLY
Bile acid receptor (Homo sapiens), sequence (Q96RI1 whole entry, looked up): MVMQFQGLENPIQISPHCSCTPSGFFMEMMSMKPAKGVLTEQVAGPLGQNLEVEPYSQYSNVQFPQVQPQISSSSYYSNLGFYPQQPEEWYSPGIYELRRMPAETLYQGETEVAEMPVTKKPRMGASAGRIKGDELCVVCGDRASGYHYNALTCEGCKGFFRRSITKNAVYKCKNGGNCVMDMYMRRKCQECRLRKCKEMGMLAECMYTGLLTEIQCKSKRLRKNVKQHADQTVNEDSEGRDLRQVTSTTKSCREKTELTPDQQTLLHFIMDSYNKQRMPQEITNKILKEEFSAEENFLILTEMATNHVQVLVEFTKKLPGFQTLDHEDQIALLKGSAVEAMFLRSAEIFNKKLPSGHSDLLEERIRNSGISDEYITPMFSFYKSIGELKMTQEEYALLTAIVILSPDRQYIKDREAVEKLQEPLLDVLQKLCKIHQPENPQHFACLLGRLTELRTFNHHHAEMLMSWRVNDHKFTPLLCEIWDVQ
Peroxisome proliferator-activated receptor alpha (Homo sapiens), sequence (Q07869 whole entry, looked up, the tested form may be a part): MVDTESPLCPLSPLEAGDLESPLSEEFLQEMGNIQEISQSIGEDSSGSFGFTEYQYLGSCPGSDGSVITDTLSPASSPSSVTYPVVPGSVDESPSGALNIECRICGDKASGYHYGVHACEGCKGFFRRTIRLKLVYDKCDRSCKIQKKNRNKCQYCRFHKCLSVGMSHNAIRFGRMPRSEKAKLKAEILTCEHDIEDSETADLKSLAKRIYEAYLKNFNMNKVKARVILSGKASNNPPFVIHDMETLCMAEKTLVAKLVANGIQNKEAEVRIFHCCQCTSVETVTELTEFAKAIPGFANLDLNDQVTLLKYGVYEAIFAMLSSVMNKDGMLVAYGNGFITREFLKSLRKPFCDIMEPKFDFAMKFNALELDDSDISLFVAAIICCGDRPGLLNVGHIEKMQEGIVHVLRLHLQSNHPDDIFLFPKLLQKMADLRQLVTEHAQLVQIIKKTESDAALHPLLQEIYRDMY
Nuclear receptor subfamily 1 group I member 2 (Rattus norvegicus), sequence (Q9R1A7 whole entry, looked up): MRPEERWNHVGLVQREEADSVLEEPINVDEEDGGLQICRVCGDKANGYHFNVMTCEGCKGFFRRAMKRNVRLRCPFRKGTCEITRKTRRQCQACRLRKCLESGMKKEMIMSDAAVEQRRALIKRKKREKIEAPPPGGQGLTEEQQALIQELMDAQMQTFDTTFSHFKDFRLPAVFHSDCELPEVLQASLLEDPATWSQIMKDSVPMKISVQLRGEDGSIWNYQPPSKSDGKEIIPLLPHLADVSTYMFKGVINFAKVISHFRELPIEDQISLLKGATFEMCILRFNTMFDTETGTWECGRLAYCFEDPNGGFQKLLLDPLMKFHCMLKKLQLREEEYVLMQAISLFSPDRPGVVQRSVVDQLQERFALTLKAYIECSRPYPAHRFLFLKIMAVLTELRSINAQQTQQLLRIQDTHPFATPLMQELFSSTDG
Peroxisome proliferator-activated receptor delta (Homo sapiens), sequence (Q03181 whole entry, looked up): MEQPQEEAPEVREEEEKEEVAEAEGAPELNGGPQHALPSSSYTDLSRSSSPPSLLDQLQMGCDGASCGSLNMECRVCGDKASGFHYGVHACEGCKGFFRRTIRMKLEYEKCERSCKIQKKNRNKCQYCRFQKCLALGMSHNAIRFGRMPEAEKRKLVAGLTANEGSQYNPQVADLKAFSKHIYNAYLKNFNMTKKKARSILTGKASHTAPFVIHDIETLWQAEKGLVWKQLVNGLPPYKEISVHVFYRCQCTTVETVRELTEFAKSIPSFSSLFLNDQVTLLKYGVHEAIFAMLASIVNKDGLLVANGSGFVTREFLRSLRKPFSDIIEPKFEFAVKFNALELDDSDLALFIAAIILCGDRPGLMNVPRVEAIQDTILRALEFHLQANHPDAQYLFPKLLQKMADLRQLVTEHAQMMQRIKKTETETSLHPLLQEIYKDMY

CS(=O)(=O)NC(=O)c1cc(Oc2ccc(C(F)(F)F)cc2Cl)ccc1[N+](=O)[O-]
1.68%: max response [6]
inactive: Potency [1] | activation [2] -9.24% | Potency [3] | Potency [4] | outcome [5] | Potency [7] | Potency [8] | max response [10] -2.65% | activity change % (negative = inhibition) [11] -8.1% | activation [12] -3.62% | max response [13] -2.59% | Potency [14] | max response [15] -3.04% | Potency [16] | max response [17] -4.18% | outcome [18]
-6.47%: max response [9]

CCC(CC)Nc1c([N+](=O)[O-])cc(C)c(C)c1[N+](=O)[O-]
active: Potency [24] 27.3 µM
inactive: Potency [1] | activation [19] -2.05% | Potency [20] | outcome [21] | Potency [3] | Potency [23] | Potency [4] | outcome [5] | Potency [7] | Potency [8] | activity change % (negative = inhibition) [11] -5.09% | activation [12] -0.326% | activation [25] -1.58% | activation [26] 4.64% | max response [13] -0.0369% | Potency [14] | max response [27] -7.95% | max response [15] -2.98% | Potency [16]
-38.2%: max response [22]

Cl[Si](Cl)(c1ccccc1)c1ccccc1
inactive: activation [2] 3.41%

O=[N+]([O-])c1ccc(O)cc1C(F)(F)F
inactive: activation [2] -0.0736%

CO/N=C(/C1=NOCCO1)c1ccccc1Oc1ncnc(Oc2ccccc2Cl)c1F
active: Potency [1] 35.5 µM | Potency [23] 25.1 µM
inactive: activation [2] 7.75% | activation [19] -11.9% | activation [25] 4.67% | max response [13] 18.3% | Potency [14] | max response [27] 16.2% | max response [15] 6.13% | outcome [18]
